Where “and” joins values, the source holds several entries; their conditions need not be identical. Equal entries are not always repeated. Inconclusive results are not listed. Some compounds were tested as several samples or in several runs, with calls that do not always agree. Calls of active or inactive are those of the source. Unless noted, the call rests on the fitted dose curve; in most records, active means well fitted curve in the direction sought with a large enough effect in the repeat runs; inconclusive means weak or mixed curves; inactive means no such curve, though single readings can be large; an effect the other way counts as inactive or inconclusive.

Assay [1] concerns the target Thyrotropin-releasing hormone receptor (Homo sapiens) (UniProt P34981). Description: qHTS assay to identify small molecule agonists of the thyrotropin-releasing hormone receptor (TRHR) signaling pathway (AID 1346891; calls by dose curve; further: potency means the concentration at half of the fitted maximal effect; on activation: series mostly up to about 58 µM). The method in brief:
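Intracellular calcium rise, read as fluorescence every second for 3 min, served as the agonist signal in dye-loaded HEK293 cells expressing TRHR; each compound ran at 15 concentrations in triplicate.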

Assay [2] in a line: Human pregnane X receptor (PXR) small molecule agonists, qHTS cell viability counter screen (AID 1346977). Further: nearly all actives have a fitted effect of over 50% in size. Further: potency means the concentration at half of the fitted maximal effect. The method in brief:
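PXR-Luc HepG2, 2,000 cells/well, 5% charcoal-stripped FBS; 5hr settle; cpd 24hr, 37C/5% CO2; CellTiter-Fluor at 23hr, read 1hr later (fluorescence).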
A general note: qHTS replaces the single test concentration by a dilution series.

Assay [3] can be described thus: Caspase-3/7 induction in HepG2 cells by small molecules, qHTS assay (AID 1346978). Further: nearly all actives have a fitted effect of over 15% in size. Further: potency means the concentration at half of the fitted maximal effect. The method, boiled down:
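Caspase-3/7 induction was measured by Caspase-Glo 3/7 luminescence (30 min, room temperature) after a 17 hr compound exposure of wild-type HepG2 cells seeded at 2,000 per well and pre-incubated 5 hr.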

Assay [4] in a line: Caspase-3/7 induction in CHO-K1 cells by small molecules, qHTS cell viability counter screen (AID 1346979). Further: nearly all actives have a fitted effect of over 35% in size. Further: potency means the concentration at half of the fitted maximal effect. The method in brief: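 Cells (CHO-K1, wild type) are plated at 1,500 per well and incubated 5hr. Test compounds in DMSO are then pinned in, followed by 16hr at 37C and 5% CO2. Viability is read by CellTiter-Fluor fluorescence after 1hr.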
Assay [5] in a line: Caspase-3/7 induction in CHO-K1 cells by small molecules, qHTS assay (AID 1346980). Further: nearly all actives have a fitted effect of over 15% in size. The method in brief: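 Luminescent Caspase-Glo 3/7 read (30min, room temperature) quantified apoptosis induction. Cells were wild-type CHO-K1, treated with compound for 17hr at 37 C and 5% CO2.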
The nature of assay [6]: Caspase-3/7 induction in HepG2 cells by small molecules, qHTS cell viability counter screen (AID 1346981). Further: series mostly up to about 92 µM; nearly all actives have a fitted effect of over 30% in size. The method, boiled down:
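In this quantitative HTS counter screen, compounds delivered in DMSO were left on unmodified HepG2 cells for 16 hr at 37 C. Viability was then determined fluorometrically with CellTiter-Fluor, in parallel with caspase-3/7 induction in the same wells.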

The target of assay [7] is Nuclear receptor subfamily 1 group I member 2 (Homo sapiens) (UniProt O75469). Description: Human pregnane X receptor (PXR) small molecule agonists, qHTS assay (AID 1346982). Further: nearly all actives have a fitted effect of over 35% in size. Further: potency means the concentration at half of the fitted maximal effect. The method, boiled down: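 Reporter HepG2 cells expressing PXR-Luc are cultured in charcoal-stripped FBS (5%), treated with compounds for 24 hr at 37 C, and assayed by ONE-Glo luminescence after 30 min at room temperature.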

For assay [8], the target named is Cytochrome P450 2D6 (Homo sapiens) (UniProt P10635). Description: Cytochrome P450 Family 2 Subfamily D Member 6 (CYP2D6) small molecule antagonists: luciferase reporter qHTS assay (AID 1671196). Further: nearly all actives have a fitted effect of over 50% in size. Further: potency means the concentration at half of the fitted maximal effect. The method in brief:
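Test chemicals meet CYP2D6 plus proluciferin substrate (10 min, RT); NADPH regenerating solution then drives turnover for 1 h. Detection reagent halts the reaction; luminescence measured after 20 min.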
In general terms: In a reporter assay the amount or activity of a reporter protein is the signal.

In assay [9] the target is Cytochrome P450 2C19 (Homo sapiens) (UniProt P33261). Description: Cytochrome P450 Family 2 Subfamily C Member 19 (CYP2C19) small molecule antagonists: luciferase reporter qHTS assay (AID 1671197). Further: nearly all actives have a fitted effect of over 65% in size. Further: potency means the concentration at half of the fitted maximal effect. The method, boiled down: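 Compounds were tested on CYP2C19 activity via proluciferin conversion to luciferin. The 37C, 1 h reaction followed NADPH addition; detection reagent stopped it.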

The target in assay [10] is Cytochrome P450 2C9 (Homo sapiens) (UniProt P11712). Description: Cytochrome P450 Family 2 Subfamily C Member 9 (CYP2C9) small molecule antagonists: luciferase reporter qHTS assay (AID 1671198). Further: nearly all actives have a fitted effect of over 50% in size. Further: potency means the concentration at half of the fitted maximal effect. The method in brief: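 Enzyme-substrate mix preincubated with compound 10 min at room temperature; reaction started with NADPH regeneration solution, 1 h 37C. Luminescent luciferin product read after 20 min detection reagent.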

The target in assay [11] is Voltage-gated inwardly rectifying potassium channel KCNH2 (Homo sapiens) (UniProt Q12809). As to the kind of experiment: Human Ether-a-go-go-Related Gene (hERG) channel small molecule antagonists: fluorescence cell-based qHTS assay (AID 1671200). Further: nearly all actives have a fitted effect of over 50% in size. Further: potency means the concentration at half of the fitted maximal effect. The method in brief: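 Channel function was assessed by thallium flux. Cells seeded the previous day and kept at 37 C took up FluxOR II dye over 1 h in the dark at room temperature, then sat another 10 min before stimulation.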
Background: hERG is a cardiac potassium channel; its block is linked to QT prolongation.

Assay [12] deals with Cytochrome P450 3A4 (Homo sapiens) (UniProt P08684). As to the kind of experiment: Cytochrome P450 Family 3 Subfamily A Member 4 (CYP3A4) small molecule antagonists: luciferase reporter qHTS assay (AID 1671201). Further: nearly all actives have a fitted effect of over 50% in size. Further: potency means the concentration at half of the fitted maximal effect. The method in brief:
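Compounds in DMSO were pin-transferred onto CYP3A4 enzyme-substrate mix and held 10 min at room temperature. NADPH regenerating solution started the reaction for 1 h; luciferin detection reagent stopped it, and luminescence was read after 20 min.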

For assay [13], the target named is Cytochrome P450 1A2 (Homo sapiens) (UniProt P05177). Description: Cytochrome P450 Family 1 Subfamily A Member 2 (CYP1A2) small molecule antagonists: luciferase reporter qHTS assay (AID 1671199). Further: nearly all actives have a fitted effect of over 50% in size. Further: potency means the concentration at half of the fitted maximal effect. The method, boiled down:
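Steps: enzyme-substrate mix dispensed; test compounds and furafylline control pinned in; 10 min room temperature; NADPH regeneration solution added, 1 h; reaction stopped with luciferin detection reagent; luminescence read after 20 min.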

Assay [14] addresses Nuclear receptor subfamily 1 group I member 2 (Rattus norvegicus) (UniProt Q9R1A7). As to the kind of experiment: Rat pregnane X receptor (rPXR) activation by small molecules, qHTS assay (AID 1346983). Further: nearly all actives have a fitted effect of over 20% in size. To be noted: rPXR luciferase reporter cells, One-Glo luminescence, 24 h; max activation: stronger effect = higher value. The method, boiled down: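 Luminescent readout (One-Glo luciferase, 30 min room temperature) followed 24 hr compound treatment at 37 C of rPXR cells plated 2,000 per well and preincubated 5hr; qHTS format with compounds delivered in DMSO.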

For assay [15], the target named is Nuclear receptor subfamily 1 group I member 2 (Homo sapiens) (UniProt O75469). Description: CYP3A4 induction through human pregnane X receptor (PXR) by small molecules, qHTS assay (AID 1346984). Further: nearly all actives have a fitted effect of over 40% in size. The method, boiled down:
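Induction measured in HepG2-based DPX-2 cells co-expressing human PXR and a CYP3A4 promoter-driven luciferase. After a 24-hour compound exposure, cells received CYP3A4 luciferin substrate at 3uM final for 3 hours, and light output was then recorded.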

Assay [16] shares this target. As to the kind of experiment: Human pregnane X receptor (PXR) activation by small molecules, qHTS assay (AID 1346985). Further: nearly all actives have a fitted effect of over 40% in size. The method in brief:
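DPX-2 cells (HepG2 co-transfected with a PXR response element and a CYP3A4-promoter luciferase construct) were seeded at 2,000 per well, rested 5 hr at 37C, then exposed to DMSO-dissolved compounds for 24 hr. Activation was read as luciferase luminescence.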
On the % scale 0 is the no-effect control and ±100 the full control effect.

Cytochrome P450 1A2 (Homo sapiens), sequence (P05177 whole entry, looked up): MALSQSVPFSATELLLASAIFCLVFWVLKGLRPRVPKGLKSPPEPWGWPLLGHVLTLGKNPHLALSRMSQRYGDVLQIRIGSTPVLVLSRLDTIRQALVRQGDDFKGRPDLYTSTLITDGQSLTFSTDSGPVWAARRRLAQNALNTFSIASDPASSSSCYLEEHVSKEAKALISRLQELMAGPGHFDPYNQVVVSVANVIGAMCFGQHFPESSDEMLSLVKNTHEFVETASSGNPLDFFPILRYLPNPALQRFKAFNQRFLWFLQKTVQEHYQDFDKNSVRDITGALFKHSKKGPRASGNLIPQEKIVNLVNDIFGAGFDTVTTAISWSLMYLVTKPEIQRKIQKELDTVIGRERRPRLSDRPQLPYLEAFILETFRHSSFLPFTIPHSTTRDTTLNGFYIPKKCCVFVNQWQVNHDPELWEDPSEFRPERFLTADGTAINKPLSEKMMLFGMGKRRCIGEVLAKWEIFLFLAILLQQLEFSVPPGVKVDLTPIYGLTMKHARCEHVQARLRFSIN
Cytochrome P450 2D6 (Homo sapiens), sequence (P10635 whole entry, looked up): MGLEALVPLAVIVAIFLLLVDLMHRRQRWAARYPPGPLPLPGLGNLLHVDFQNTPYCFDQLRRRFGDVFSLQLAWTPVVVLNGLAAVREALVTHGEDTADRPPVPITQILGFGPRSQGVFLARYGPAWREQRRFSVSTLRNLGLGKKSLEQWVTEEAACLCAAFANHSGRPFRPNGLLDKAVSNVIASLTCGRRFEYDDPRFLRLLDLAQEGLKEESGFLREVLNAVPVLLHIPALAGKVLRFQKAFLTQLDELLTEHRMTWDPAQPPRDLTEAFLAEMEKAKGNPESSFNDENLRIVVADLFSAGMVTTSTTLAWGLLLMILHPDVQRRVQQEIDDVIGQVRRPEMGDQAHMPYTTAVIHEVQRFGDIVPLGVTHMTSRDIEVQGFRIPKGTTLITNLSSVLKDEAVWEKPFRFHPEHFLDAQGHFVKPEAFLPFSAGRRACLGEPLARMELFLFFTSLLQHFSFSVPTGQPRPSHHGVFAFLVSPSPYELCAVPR
Thyrotropin-releasing hormone receptor (Homo sapiens), sequence (P34981 whole entry, looked up): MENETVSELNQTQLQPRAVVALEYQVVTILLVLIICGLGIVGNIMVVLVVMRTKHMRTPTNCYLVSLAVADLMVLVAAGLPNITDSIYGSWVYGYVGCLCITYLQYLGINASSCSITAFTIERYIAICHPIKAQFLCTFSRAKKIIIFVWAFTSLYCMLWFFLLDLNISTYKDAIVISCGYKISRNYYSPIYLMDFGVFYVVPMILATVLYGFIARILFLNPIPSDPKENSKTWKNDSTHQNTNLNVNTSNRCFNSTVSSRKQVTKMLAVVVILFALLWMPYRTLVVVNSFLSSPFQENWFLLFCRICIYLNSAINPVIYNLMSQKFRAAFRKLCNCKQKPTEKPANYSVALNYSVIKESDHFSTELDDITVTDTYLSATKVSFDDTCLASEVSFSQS
Voltage-gated inwardly rectifying potassium channel KCNH2 (Homo sapiens), sequence (Q12809 whole entry, looked up): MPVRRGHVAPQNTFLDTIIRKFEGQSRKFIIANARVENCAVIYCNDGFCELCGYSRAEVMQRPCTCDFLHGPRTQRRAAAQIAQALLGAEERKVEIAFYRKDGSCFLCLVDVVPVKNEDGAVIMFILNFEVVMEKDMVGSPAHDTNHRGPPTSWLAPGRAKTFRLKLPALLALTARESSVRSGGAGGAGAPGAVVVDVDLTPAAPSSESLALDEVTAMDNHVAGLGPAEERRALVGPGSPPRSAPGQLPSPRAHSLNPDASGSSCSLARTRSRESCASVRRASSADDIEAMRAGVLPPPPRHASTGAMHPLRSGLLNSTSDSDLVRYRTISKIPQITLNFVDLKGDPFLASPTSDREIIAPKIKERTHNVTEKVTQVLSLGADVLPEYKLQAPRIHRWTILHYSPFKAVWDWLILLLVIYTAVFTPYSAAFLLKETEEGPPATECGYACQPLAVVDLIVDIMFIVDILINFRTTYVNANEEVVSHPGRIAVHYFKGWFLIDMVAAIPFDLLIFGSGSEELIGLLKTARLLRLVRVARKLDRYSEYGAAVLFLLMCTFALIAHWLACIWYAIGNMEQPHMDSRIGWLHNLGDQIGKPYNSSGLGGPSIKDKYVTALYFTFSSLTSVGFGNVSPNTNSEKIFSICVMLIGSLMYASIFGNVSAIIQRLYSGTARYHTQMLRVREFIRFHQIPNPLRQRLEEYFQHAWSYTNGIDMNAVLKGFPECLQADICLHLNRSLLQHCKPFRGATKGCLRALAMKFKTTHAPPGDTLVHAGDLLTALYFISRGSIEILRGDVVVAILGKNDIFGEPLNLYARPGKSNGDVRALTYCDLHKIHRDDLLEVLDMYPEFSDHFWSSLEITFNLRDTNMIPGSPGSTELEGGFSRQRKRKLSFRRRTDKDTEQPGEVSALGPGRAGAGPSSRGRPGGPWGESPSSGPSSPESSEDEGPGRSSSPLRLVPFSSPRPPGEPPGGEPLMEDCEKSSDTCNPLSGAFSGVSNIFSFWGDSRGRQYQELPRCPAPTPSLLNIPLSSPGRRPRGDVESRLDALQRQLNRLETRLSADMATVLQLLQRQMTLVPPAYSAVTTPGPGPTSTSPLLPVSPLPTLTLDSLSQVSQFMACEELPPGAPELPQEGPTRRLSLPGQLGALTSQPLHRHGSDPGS
Cytochrome P450 2C9 (Homo sapiens), sequence (P11712 whole entry, looked up): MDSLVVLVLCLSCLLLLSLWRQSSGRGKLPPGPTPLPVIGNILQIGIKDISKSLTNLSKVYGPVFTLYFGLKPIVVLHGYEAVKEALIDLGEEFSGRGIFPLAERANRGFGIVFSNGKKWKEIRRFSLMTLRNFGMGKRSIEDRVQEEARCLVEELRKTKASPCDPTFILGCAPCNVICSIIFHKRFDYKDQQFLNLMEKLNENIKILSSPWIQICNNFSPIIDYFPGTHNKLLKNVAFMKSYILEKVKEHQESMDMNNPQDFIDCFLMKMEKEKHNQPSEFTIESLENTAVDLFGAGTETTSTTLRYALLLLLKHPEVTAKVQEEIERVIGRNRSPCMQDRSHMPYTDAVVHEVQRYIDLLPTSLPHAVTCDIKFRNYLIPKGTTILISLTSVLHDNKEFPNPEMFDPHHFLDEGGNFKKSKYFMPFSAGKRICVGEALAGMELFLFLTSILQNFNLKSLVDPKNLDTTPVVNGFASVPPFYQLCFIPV
Cytochrome P450 3A4 (Homo sapiens), sequence (P08684 whole entry, looked up): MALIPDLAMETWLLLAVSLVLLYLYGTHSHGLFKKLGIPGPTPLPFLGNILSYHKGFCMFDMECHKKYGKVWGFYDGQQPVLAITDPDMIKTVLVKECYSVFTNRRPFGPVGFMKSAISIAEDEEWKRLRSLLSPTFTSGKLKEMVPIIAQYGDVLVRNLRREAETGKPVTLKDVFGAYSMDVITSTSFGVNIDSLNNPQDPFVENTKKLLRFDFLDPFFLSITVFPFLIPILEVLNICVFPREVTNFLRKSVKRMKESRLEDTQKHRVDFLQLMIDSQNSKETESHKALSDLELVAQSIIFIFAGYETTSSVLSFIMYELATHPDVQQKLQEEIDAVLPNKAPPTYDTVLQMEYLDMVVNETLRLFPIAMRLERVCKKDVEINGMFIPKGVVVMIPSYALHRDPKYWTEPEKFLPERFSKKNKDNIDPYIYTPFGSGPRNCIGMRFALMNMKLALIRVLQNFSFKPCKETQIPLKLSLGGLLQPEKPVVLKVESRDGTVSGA
Cytochrome P450 2C19 (Homo sapiens), sequence (P33261 whole entry, looked up): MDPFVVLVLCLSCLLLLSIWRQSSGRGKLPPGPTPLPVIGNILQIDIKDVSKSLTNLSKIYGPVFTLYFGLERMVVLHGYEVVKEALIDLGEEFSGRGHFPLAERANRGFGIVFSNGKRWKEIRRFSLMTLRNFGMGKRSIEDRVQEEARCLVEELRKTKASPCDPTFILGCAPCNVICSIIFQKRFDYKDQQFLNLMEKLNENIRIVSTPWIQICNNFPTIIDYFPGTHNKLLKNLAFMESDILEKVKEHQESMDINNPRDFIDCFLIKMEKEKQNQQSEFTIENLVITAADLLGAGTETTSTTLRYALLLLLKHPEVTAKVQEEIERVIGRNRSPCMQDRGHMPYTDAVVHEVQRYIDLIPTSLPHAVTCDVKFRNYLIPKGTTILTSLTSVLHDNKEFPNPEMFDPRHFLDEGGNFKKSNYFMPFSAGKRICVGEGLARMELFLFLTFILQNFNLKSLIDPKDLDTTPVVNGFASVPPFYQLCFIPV
Nuclear receptor subfamily 1 group I member 2 (Homo sapiens), sequence (O75469 whole entry, looked up): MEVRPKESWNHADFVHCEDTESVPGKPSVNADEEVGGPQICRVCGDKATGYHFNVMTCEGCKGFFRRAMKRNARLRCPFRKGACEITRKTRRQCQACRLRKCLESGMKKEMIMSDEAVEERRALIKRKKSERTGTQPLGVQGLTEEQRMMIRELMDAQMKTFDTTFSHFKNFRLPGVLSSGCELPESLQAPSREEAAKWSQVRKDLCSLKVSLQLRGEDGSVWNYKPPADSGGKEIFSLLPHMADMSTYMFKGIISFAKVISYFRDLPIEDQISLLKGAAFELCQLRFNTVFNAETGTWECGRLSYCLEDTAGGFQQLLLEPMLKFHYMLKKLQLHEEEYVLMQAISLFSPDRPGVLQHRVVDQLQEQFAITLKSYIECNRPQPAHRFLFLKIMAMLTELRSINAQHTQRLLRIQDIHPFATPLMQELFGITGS
Nuclear receptor subfamily 1 group I member 2 (Rattus norvegicus), sequence (Q9R1A7 whole entry, looked up): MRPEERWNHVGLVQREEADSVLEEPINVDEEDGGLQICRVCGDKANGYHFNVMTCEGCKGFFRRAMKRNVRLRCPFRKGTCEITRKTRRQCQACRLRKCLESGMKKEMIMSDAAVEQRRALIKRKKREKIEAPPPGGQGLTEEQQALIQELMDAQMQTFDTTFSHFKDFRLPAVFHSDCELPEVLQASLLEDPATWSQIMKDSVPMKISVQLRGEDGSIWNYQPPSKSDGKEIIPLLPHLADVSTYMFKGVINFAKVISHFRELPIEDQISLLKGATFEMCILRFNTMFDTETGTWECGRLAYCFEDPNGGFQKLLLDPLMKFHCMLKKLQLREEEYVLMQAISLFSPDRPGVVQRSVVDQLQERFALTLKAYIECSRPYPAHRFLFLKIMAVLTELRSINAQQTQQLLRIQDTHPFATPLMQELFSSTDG

Take `C=C(C)C(=O)OCCCCCC`: the Potency entry in assay [1], in assay [2], in assay [3], in [4], in assay [5] and in [6] was “inactive” each time. For the same compound, the Potency result in assay [7], in assay [8], in assay [9], in assay [10], in [11] and in [12] was “inactive” in each case.
On to `COC(=O)c1ccc(C(=O)OC)cc1`, for which the Potency entry in assay [1], in [5], in assay [6], in assay [8], in assay [11] and in [12] was “inactive” in each case. Besides, the Potency in assay [2] is 7.08 µM (active) and inactive; in [3] it was 9.82 µM (active) and inactive; in assay [4], 780 nM (active) and inactive; in [7], 2.2 µM (active) and inactive; in assay [9], 18.1 µM (active) and inactive; in [10], 40.5 µM (active) and inactive. Also, in assay [13], the Potency is 25.5 µM (active) and 10 µM (active).
Take `CCCCCCCCCCCCN`: the Potency result in assay [1] was “inactive and 38.9 µM (active)”; in [2], “inactive and 30.6 µM (active)”; in assay [3], “inactive and 61.1 µM (active)”; in [4], “inactive and 30.6 µM (active)”; in assay [8], 16 µM (active) and 2.24 µM (active) and 8.09 µM (active); in assay [9] it was 4.02 µM (active) and 633 nM (active) and 2.56 µM (active). In addition, the Potency in assay [10] was 22.6 µM (active) and 6.33 µM (active) and 32.2 µM (active); in assay [13], 16 µM (active) and 2.83 µM (active) and 9.08 µM (active); in assay [11], “inactive and 12.3 µM (active)”. Further, the Potency result in assay [5], in assay [6], in [7] and in assay [12] was “inactive” throughout.
Turning to `CC(C)NCC(O)COc1cccc2ccccc12` (centres undefined), the Potency entry was “inactive and 43.7 µM (active)” in assay [1]; 39.8 µM (active) in assay [2]. The Potency result in assay [3], in assay [4], in assay [5] and in assay [6] was “inactive” throughout.
In the case of `CC1CC(OC(=O)c2ccccc2O)CC(C)(C)C1` (centres undefined), the Potency entry in assay [1], in assay [2], in assay [3], in assay [4], in assay [5] and in assay [6] was “inactive” each time. Besides, the Potency result in assay [7], in [8], in assay [9], in assay [11] and in [12] was “inactive” throughout. Also, in assay [14], the max activation was -1.96% (inactive). For the same compound, the compound was classed as inactive in assay [15] and in assay [16]. The Potency result in assay [10] is “inactive and 44.8 µM (active)”; in [13], “inactive and 27.5 µM (active)”.
Take `O=C(Cl)c1c(Cl)c(Cl)c(C(=O)Cl)c(Cl)c1Cl`: the Potency entry in [1], in [2], in assay [3], in [4], in assay [5] and in assay [6] was “inactive” throughout. The Potency result in assay [7], in assay [9], in assay [10], in [11] and in assay [12] was “inactive” each time. The Potency in assay [8] was 89.4 µM (active).
Consider `CC1Cc2ccccc2N1NC(=O)c1ccc(Cl)c(S(N)(=O)=O)c1` (centres undefined), for which the Potency entry in assay [1], in assay [2], in assay [3], in assay [4], in [5] and in assay [6] was “inactive” throughout. The Potency result in assay [9], in [10], in assay [13] and in assay [11] was “inactive” throughout. Also, the Potency in assay [7] is 30.6 µM (active) and 9.44 µM (active). Besides, in assay [14], the max activation was -2.07% (inactive). The result in assay [15] and in [16] was inactive.
For `O=C(c1ccc(O)cc1)c1ccc(O)cc1O`, the Potency result in [1], in [2], in assay [3], in [4], in assay [5] and in assay [6] was “inactive” in each case. For the same compound, the Potency entry in [10] and in [11] was “inactive” each time. Also, the Potency was 61.8 µM (active) and 48.6 µM (active) in [7]; 36 µM (active) and 35.6 µM (active) in [8]; 32.1 µM (active) and inactive in assay [9]; 28.6 µM (active) and 35.6 µM (active) in assay [13]; 7.18 µM (active) and 22.4 µM (active) in assay [12].
